The full ranking holds about 25,000 sequences; the median of “ln(normalized median fluorescence intensity)” is about 7.1, and the highest 2% start at about 10. The full list was thinned out, with the highest values kept by preference.
These sequences were tested on PfSIP2 AP2 domain 1 (GST-tagged) (assay: gcPBM binding intensity (ln(normalized median fluorescence intensity)); higher = stronger DNA binding).
In short: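 GST-tagged P. falciparum DNA-binding domains, expressed in E. coli (about 25 μg on average), were applied for 1 h to an Agilent 4 × 180k array of primer-extended double-stranded 36-bp intergenic genomic probes plus negative controls. The binding buffer was 1× PBS with 1% milk, 0.2 mg/ml BSA, 0.5% salmon testes DNA and 0.03% Triton X-100. Bound protein was detected with Alexa488 anti-GST antibody and scanned at 488 nm. Binding intensity is the highest Masliner-normalised natural-log median intensity across replicate spots of either probe orientation.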

Row | Sequence | gcPBM binding intensity (ln)
1 | CCATGTAGTGAATAGGTGCATATCAAAAAAAAAAAA | 11
2 | AGGAAAAACTTGAATGCATGCGCACATTCTAGTTTG [TGCATGCA_site776] | 6.99
3 | CATATAAAAAATATGGTGCAGTTTTTTTTTTTTTTT | 10.4
4 | TGCAAGCTTATATAGGTGCACATGTATACGTGTTCA | 11.3
5 | TAAATATATATATAAGTGCATTATATATATATATAA | 8.97
6 | AAAATGGTTTATAAATGTACATATATTATATATAAC [XGTACX_site7959] | 7.03
7 | TATTTATTTATGTGTTGTACAAATAAATAGAGGTAT [XGTACX_site6408] | 7.35
8 | ATATGTACGCAAGGTGCACACTGGTGCATTAAAAAA [CACACA_site1801] | 12.3
9 | TATTTAAAATAATAACAAAATTAACATAAATATATA [GTGCAC_negctrl_site472] | 6.82
10 | CTTTCGGTTGGAGAGGTGCGCTTCTCCTTTATAATA | 11
11 | TTTTTCCTATTTTTAGTGCACATATAAATAAATAAA [GTGCAC_site9821] | 10.7
12 | AGAATTAAAATAAAGGTGCATTTTTTTGTTTCATGT | 11
13 | GTATATGAATAATATTTTATGGTAATTTTTTTTTTT [XGTACX_negctrl_site512] | 6.91
14 | ATATTAAACAAACACACACACATATATATATATATA [CACACA_site3383] | 9.67
15 | TTTTTTGTTATGCGGGTGCATATAATAATGTGATGA | 10.8
16 | TAAAATATTATCTACGCACACATTAAAATAAAAAAA [CACACA_site3709] | 7.17
17 | TTACTATGTAAACACACATGCAATATATGTTAAGCC [TGCATGCA_site253] | 6.91
18 | AAATAATAAAGTATAACACACATATTTATTTATATA [CACACA_site7822] | 6.73
19 | ATTAATTTTATATATGCACACAAAATATGTTCATAT [CACACA_site9350] | 7.13
20 | CAAACAATTAAACAAACACACATATACAAGTATATA [CACACA_site8639] | 7
21 | CAAAAGGATAGGCACACACACACACCCATATATATA [CACACA_site2199] | 7.55
22 | ATTATAAATATCAGTGCACACATTTCTACGCAAAGT [CACACA_site4420] | 10.4
23 | AATATATTTTCCTGCAAACACACATATAAATGTGTA [CACACA_site532] | 6.96
24 | TATAGATAAGAATATGCACACATTTTATTTTTTTTT [CACACA_site1982] | 7.16
25 | TTTTAAAAAAATAAAAAATAATAAAAAAAATAAAAA [CACACA_negctrl_site1693] | 6.76
26 | GTACATATATACATTACACACGGTTTGATTTAAAAA [CACACA_site3379] | 7.26

Row | Sequence | gcPBM binding intensity (ln)
27 | TAATTACACTTTAAAAGTACATATATAATAACATTA [XGTACX_site379] | 7.04
28 | ATTTTTTTTTCTTTCGCACACGTGAAAGAATTTCTA [CACACA_site2052] | 7.13
29 | TGTAATATATGTATTGCACACCTATAACCATTATTT [CACACA_site8422] | 7.17
30 | GACACCCATAAATATACACACGCACAACACAAAATA [CACACA_site8944] | 7.67
31 | TATGGTATATACAACACACACACATATGTATATATA [CACACA_site927] | 7.14
32 | TAATATATATATATGGTGCATTTAATTTATATATAA | 10.8
33 | CATACATATACTTTGTGTACATATATATATTATATA [XGTACX_site97] | 7.51
34 | TATATGAAGTACACAATACACACTAATTATATATAA [CACACA_site2608] | 7.12
35 | AGGTGCAAAAATAAAACATGCAAAAATAAAAATGAA [TGCATGCA_site502] | 9.93
36 | TTATATTTAGTATATGCACACTTTATGTTTGTTATT [CACACA_site5163] | 7.74
37 | TAAGAAATAAATAGTACACACATAGACACCCACCGA [CACACA_site1516] | 7.3
38 | ATATATATATTTTATGCATGTTCATTTTCTATATTT [TGCATGCA_site442] | 8.1
39 | TTATTTATTCTATGTGCATGTTATTTTTTTTTTTCG [TGCATGCA_site262] | 7.6
40 | TATGAAGTGCACAATACACACTAATTCTATATAAAT [CACACA_site7269] | 11.2
41 | ATAAAAAACTCAGAGCGTACATAATTTTTTCTATTT [XGTACX_site2803] | 7.24
42 | ATAAATTCTATGTATACACACATATATAATATATAT [CACACA_site2689] | 7.26
43 | TATATATAAATATATGTGCACTTTTTATATTTATAT | 10.6
44 | TATATTAACAAAATGGTGCAATAATTTCTATATTGT [GTGCAC_site9430] | 9.87
45 | TATTTCACTTTTTGTCTGCACTAAAATTTTATGGTA | 7.74
46 | ATATATATATATGTATGTATATATATATGTTTGATT [XGTACX_negctrl_site62] | 9.56
47 | TAATTATTTTAAAAAGTGCATTAAAAGATATTAAAT [GTGCAC_site9694] | 8.22
48 | ATAGTATCTGGTAGCTGTACGAGTCGTATAGTGCAG [XGTACX_site2542] | 8.25
49 | GTATATAAATAAATAGTGCATTATTAAAAATAATGT | 9.36
50 | ATATCGTTATTTTTATGTACTAAAATATTTAATTAT [XGTACX_site3516] | 7.09
51 | ATCATATTTATATTGGTGCATTATGCATGAAATTTA [GTGCAC_site9571] | 9.94
52 | TATATATATATATAGGTGCAATATTGAAAAAATATC [GTGCAC_site9535] | 9.82

Row | Sequence | gcPBM binding intensity (ln)
53 | ATCGGTAATATTAACACACACATTTATTTATATTTA [CACACA_site6638] | 7.01
54 | TGAGAGAGAAACGTAGTGCATAAAATCAAATTTAGA [GTGCAC_site9737] | 7.82
55 | TTTTGCAATAATGTTGCACACTAAATAGTCATATAT [CACACA_site7977] | 7.61
56 | ATTTTTTATATTTAGTGTACATGTTTTAATTTATAA [XGTACX_site7512] | 7.29
57 | AAAAAAAAAAAATAAAGTACTAAATAATACATTATA [XGTACX_site6203] | 7.02
58 | TTTTTTAAATATATGGTGCATAGAAAGATATTATAC [GTGCAC_site9984] | 10
59 | TAAAAAAAAACATATACACACAAAAACGTACACATA [CACACA_site1354] | 7.29
60 | TCTAACATATCTTTAATACACACTTAAAAAAGTACT [CACACA_site652] | 7.03
61 | GATATATTTTATATATGTACATACAATGGTAAATAT [XGTACX_site2759] | 7.09
62 | AATGGGATCATGGTATGTACTTACACAAATGAATTA [XGTACX_site5389] | 6.82
63 | ACACATTATAACAAGGTGCAATTTTTATACACATGT [GTGCAC_site9866] | 10.4
64 | AGGTAGAAAAAAGACACACACATTAGATATTTATAT [CACACA_site6313] | 6.87
65 | TTTTTCTCTTTAAGGTGTACAATAATACAGTAACCA [XGTACX_site300] | 7.44
66 | TATATTACAAAAAGTACACACATAAATAAATACATA [CACACA_site975] | 7.17
67 | AAAAAAAAAAAAAAAGCACACATATAAATATGAATA [CACACA_site8391] | 7.5
68 | CATCTCATATTTTGAAGTACTAAGAAAAGATATAAA [XGTACX_site6867] | 7.07
69 | TCAACCAAAACATAAGCATGCAATATATTTTTATAC [TGCATGCA_site560] | 7.16
70 | TTAAATACTAAAAAGTGTACACATACATAAAAAATT [XGTACX_site6261] | 7.32
71 | ATAAAAAAAAAATAATGTACTTATATATATATATAT [XGTACX_site8282] | 9.32
72 | TGTGTATAAGTCACTTGTACTAGTAGTAAAAAAAAA [XGTACX_site4341] | 6.85
73 | AAGAAAAATATATATATAAATAAATAAATATATATA [TGCATGCA_negctrl_site330] | 6.98
74 | TAATATATTAAAAATAGTACATAAGAAAAATAAGTA [XGTACX_site7957] | 7.11
75 | ACAAAAAGTTACATACGTACGTAAAATTGTAATAAA [XGTACX_site2358] | 6.96
76 | TTAATCCACAGACACACACACACAAAATAAAATACA [CACACA_site244] | 7.22
77 | AAATGTAATAATAAATGTACAAACATATATATGTAT [XGTACX_site8718] | 6.94
78 | ATGTATTTATTATTTAGTACACATTATTTTCTTATA [XGTACX_site6365] | 7.05
